The whole screen tested about 5,500 compounds, of which about 2,000 (36%) were called active. About 18% were inconclusive and are not listed. Rule as the data show it: active = normalized growth mostly below about 0.91 (no sharp cut-off); inconclusive = no clear call, values can overlap the other calls; inactive = mostly above about 0.92. This is one part of the list.
Assay: chemical genetic growth profiling, strain panel (AID 1159580);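 also: tested at 20 µM; growth read once vehicle control cultures reached saturation at 30 °C; 1 = growth at the plate median or of vehicle wells; lower values mean less growth of the strain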
Details: growth OD

Measured: normalized growth

COc1ccc2c(c1OC)C(=O)OC2[C@H]1c2c(cc3c(c2OC)OCO3)CCN1C (stereo partly drawn)
inactive: S. cerevisiae deletion strains, locus YJR043C, strain POL32, hits give low values 0.986 | S. cerevisiae deletion strains, locus YJR066W, strain TOR1, hits give low values 0.973 | S. cerevisiae deletion strains, locus YKL009W, strain mrt4, hits give low values 0.972 | S. cerevisiae deletion strains, locus YKL068W, hits give low values 0.99 | S. cerevisiae deletion strains, locus YKL085W, strain MDH1 (second series), hits give low values 0.991 | S. cerevisiae deletion strains, locus YKL085W, strain MDH1, hits give low values 0.991 | S. cerevisiae deletion strains, locus YKL160W, strain elf1, hits give low values 1.01 | S. cerevisiae deletion strains, locus YKL190W, strain CNB1, hits give low values 0.995 | S. cerevisiae deletion strains, locus YKR001C, strain vps1, hits give low values 0.985 | S. cerevisiae deletion strains, locus YKR026C, strain gcn3, hits give low values 1 | S. cerevisiae deletion strains, locus YKR091W, strain srl3, hits give low values 1.01 | S. cerevisiae deletion strains, locus YLL001W, strain dnm1, hits give low values 0.973 | S. cerevisiae deletion strains, locus YLL026W, hits give low values 1.01 | S. cerevisiae deletion strains, locus YLL041C, strain sdh2, hits give low values 0.995 | S. cerevisiae deletion strains, locus YLR027C, strain aat2, hits give low values 1.02 | S. cerevisiae deletion strains, locus YLR039C, strain RIC1, hits give low values 0.997 | S. cerevisiae deletion strains, locus YLR058C, strain SHM2, hits give low values 1.01 | S. cerevisiae deletion strains, locus YLR102C, strain apc9, hits give low values 0.994 | S. cerevisiae deletion strains, locus YLR113W, strain HOG1, hits give low values 0.966 | S. cerevisiae deletion strains, locus YLR221C, strain rsa3, hits give low values 1 | S. cerevisiae deletion strains, locus YLR258W, strain gsy2, hits give low values 1.02 | S. cerevisiae deletion strains, locus YLR262C, strain YPT6 (second series), hits give low values 1.03 | S. cerevisiae deletion strains, locus YLR262C, strain YPT6, hits give low values 1 | S. cerevisiae deletion strains, locus YLR268W, strain sec22, hits give low values 0.948 | S. cerevisiae deletion strains, locus YLR320W, strain mms22, hits give low values 0.975 | S. cerevisiae deletion strains, locus YLR330W, strain CHS5, hits give low values 0.991 | S. cerevisiae deletion strains, locus YLR342W, strain FKS1 (second series), hits give low values 1.01 | S. cerevisiae deletion strains, locus YLR342W, strain FKS1, hits give low values 1.01 | S. cerevisiae deletion strains, locus YLR357W, strain rsc2, hits give low values 0.997 | S. cerevisiae deletion strains, locus YLR370C, strain arc18, hits give low values 1.02 | S. cerevisiae deletion strains, locus YLR371W, strain rom2, hits give low values 0.98 | S. cerevisiae deletion strains, locus YLR384C, strain iki3, hits give low values 1 | S. cerevisiae deletion strains, locus YLR418C, strain cdc73, hits give low values 0.984 | S. cerevisiae deletion strains, locus YML016C, strain PPZ1, hits give low values 1 | S. cerevisiae deletion strains, locus YML032C, strain rad52, hits give low values 0.99 | S. cerevisiae deletion strains, locus YML120C, strain ndi1, hits give low values 1.02 | S. cerevisiae deletion strains, locus YML124C, strain tub3, hits give low values 0.989 | S. cerevisiae deletion strains, locus YMR058W, strain fet3, hits give low values 1.01 | S. cerevisiae deletion strains, locus YMR078C, strain ctf18, hits give low values 0.993 | S. cerevisiae deletion strains, locus YMR125W, strain sto1, hits give low values 1.01 | S. cerevisiae deletion strains, locus YMR129W, hits give low values 1.01 | S. cerevisiae deletion strains, locus YMR205C, strain PFK2, hits give low values 0.981 | S. cerevisiae deletion strains, locus YMR223W, strain ubp8, hits give low values 1.01 | S. cerevisiae deletion strains, locus YMR231W, strain pep5, hits give low values 1.01 | S. cerevisiae deletion strains, locus YMR307W, strain GAS1, hits give low values 1 | S. cerevisiae deletion strains, locus YNL067W, strain RPL9B, hits give low values 0.993 | S. cerevisiae deletion strains, locus YNL071W, strain lat1, hits give low values 1.02 | S. cerevisiae deletion strains, locus YNL153C, strain GIM3, hits give low values 1.01 | S. cerevisiae deletion strains, locus YNL183C, strain NPR1, hits give low values 0.951 | S. cerevisiae deletion strains, locus YNL209W, strain ssb2, hits give low values 1 | S. cerevisiae deletion strains, locus YNL233W, strain BNI4, hits give low values 0.999 | S. cerevisiae deletion strains, locus YNL248C, strain rpa49, hits give low values 0.984 | S. cerevisiae deletion strains, locus YNL250W, strain rad50, hits give low values 0.985 | S. cerevisiae deletion strains, locus YNL271C, strain bni1, hits give low values 0.984 | S. cerevisiae deletion strains, locus YNL298W, strain CLA4, hits give low values 0.992 | S. cerevisiae deletion strains, locus YNL307C, strain MCK1, hits give low values 0.987 | S. cerevisiae deletion strains, locus YNL322C, strain KRE1 (second series), hits give low values 1.02 | S. cerevisiae deletion strains, locus YNR049C, strain mso1, hits give low values 1.01 | S. cerevisiae deletion strains, locus YNR052C, strain pop2, hits give low values 0.978 | S. cerevisiae deletion strains, locus YOL006C, strain TOP1, hits give low values 1.07 | S. cerevisiae deletion strains, locus YOL012C, strain htz1 0.809 | S. cerevisiae deletion strains, locus YOL147C, strain pex11, hits give low values 0.987 | S. cerevisiae deletion strains, locus YOR001W, strain rrp6, hits give low values 1.02 | S. cerevisiae deletion strains, locus YOR061W, strain CKA2, hits give low values 1.01 | S. cerevisiae deletion strains, locus YOR069W, strain VPS5, hits give low values 1 | S. cerevisiae deletion strains, locus YOR070C, strain gyp1, hits give low values 0.996 | S. cerevisiae deletion strains, locus YOR080W, strain dia2, hits give low values 1.04 | S. cerevisiae deletion strains, locus YOR083W, strain WHI5, hits give low values 0.953 | S. cerevisiae deletion strains, locus YOR106W, strain vam3, hits give low values 1.02 | S. cerevisiae deletion strains, locus YOR136W, strain idh2, hits give low values 0.995 | S. cerevisiae deletion strains, locus YOR144C, strain elg1, hits give low values 1 | S. cerevisiae deletion strains, locus YOR184W, strain ser1, hits give low values 0.976 | S. cerevisiae deletion strains, locus YOR231W, strain MKK1, hits give low values 0.985 | S. cerevisiae deletion strains, locus YOR265W, strain rbl2, hits give low values 1.02 | S. cerevisiae deletion strains, locus YOR270C, strain vph1, hits give low values 1.04 | S. cerevisiae deletion strains, locus YOR290C, strain snf2, hits give low values 1.02 | S. cerevisiae deletion strains, locus YOR316C, strain cot1, hits give low values 0.989 | S. cerevisiae deletion strains, locus YPL051W, strain arl3, hits give low values 1.02 | S. cerevisiae deletion strains, locus YPL078C, strain atp4, hits give low values 1 | S. cerevisiae deletion strains, locus YPL106C, strain sse1, hits give low values 1.07 | S. cerevisiae deletion strains, locus YPL240C, strain hsp82, hits give low values 1.01 | S. cerevisiae deletion strains, locus YPL256C, strain CLN2, hits give low values 0.984 | S. cerevisiae deletion strains, locus YPR119W, strain clb2, hits give low values 0.995 | S. cerevisiae deletion strains, locus YPR141C, strain kar3, hits give low values 0.993 | S. cerevisiae deletion strains, locus YPR163C, strain tif3, hits give low values 0.984 | S. cerevisiae deletion strains, locus YPR167C, strain met16, hits give low values 0.986 | S. cerevisiae deletion strains, strain wtn01, hits give low values 0.967 | S. cerevisiae strains, strain wild type, hits give low values 1.01

Source: PubChem BioAssay AID1159580 (chemical genetic matrix, 2015)
